Laboratory results from PubChem BioAssay AID940 (Emory University Molecular Libraries Screening Center, 2007).
Where “and” joins values, the source holds several entries; their conditions need not be identical. Equal values may be shown once. Screen size: about 260,000 compounds; about 2,200 (0.85%) were called active.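 The calls were made as follows: active = compounds whose cAMP rise, as percent of the full-agonist control response, exceeds 60; inactive = the rest.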 For the sample, actives were picked, then their nearest neighbours and some compounds at random. Some compounds were tested as several samples or in several runs, with calls that do not always agree.

target: Prostaglandin E2 receptor EP2 subtype (Homo sapiens) (UniProt P43116); experiment: modulation of human EP2 prostaglandin signaling – cell-based, HTRF cAMP, PGE2 stimulation, primary screen (AID 940); conditions: EP2-expressing cells, cAMP HTRF FRET, PGE2 co-stimulation; at 25 µM; stronger effect = higher value;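 also: rat C6 glioma line stably carrying human EP2 under a CMV promoter; the protocol text gives 20 µM as final concentration; 100% = response of wells given 1 µM PGE2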
Sequence (P43116 whole entry, looked up): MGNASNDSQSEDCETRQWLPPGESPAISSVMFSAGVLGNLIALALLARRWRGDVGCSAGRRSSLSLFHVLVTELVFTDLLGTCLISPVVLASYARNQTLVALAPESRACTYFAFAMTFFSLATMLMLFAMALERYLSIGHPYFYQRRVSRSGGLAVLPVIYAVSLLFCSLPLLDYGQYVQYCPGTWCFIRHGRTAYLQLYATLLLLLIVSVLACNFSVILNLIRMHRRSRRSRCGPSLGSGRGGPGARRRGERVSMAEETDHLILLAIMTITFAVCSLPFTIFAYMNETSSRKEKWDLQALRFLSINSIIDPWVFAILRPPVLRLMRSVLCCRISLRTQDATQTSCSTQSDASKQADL

| Compound | induction |
| --- | --- |
| COc1ccc(C2(C(=O)N3CCC(n4cnc5cccnc54)CC3)CCCC2)cc1 | 11.4% (inactive) |
| O=c1cc(N2CCN(Cc3ccccc3)CC2)c(-c2ccccc2)n[nH]1 | -2.25% (inactive) |
| Cc1oc2c(c1CC(=O)NCc1noc(-c3ccccc3)n1)C(=O)CC(C)(C)C2 | -16.5% (inactive) |
| O=C(Nc1ccccc1N1CCN(C(=O)c2ccccc2)CC1)c1ccc2c(c1)OCO2 | -6.37% (inactive) |
| C/C=N/N(c1ccccc1)c1ccccc1 | 64.5% (active) |
| NC(=O)CNC(=O)C1CCCN(c2ncccn2)C1 (configuration not stated) | 14.7% (inactive) |
| CCN(CC)c1nc2c(c(=O)n(C)c(=O)n2C)n1Cc1ccc(C)cc1 | -126% (inactive) |
| C=CCn1c(=O)c(C(=O)Nc2cccc(C)n2)c(O)c2ccccc21 | 2.07% (inactive) |
| COc1cc(C2NC(=O)NC(C)=C2C(=O)Nc2ccc(C)cc2C)ccc1O (configuration not stated) | 5.85% (inactive) |
| Cc1cc(NC(=O)CSc2nnc3c4c5c(sc4nc(C(C)C)n23)CCCC5)no1 | 0.87% (inactive) |
| CCOc1ccc2cc(C#N)c(SCC(=O)OC)nc2c1 | 47% (inactive) |
| CCOC(=O)c1sc2nc(C)[nH]c(=O)c2c1C | 15.6% (inactive) |
| CCC(C)(C)c1ccc(OCC(=O)N(C)C)c(C(C)(C)CC)c1 | 76% (active) |
| CCC(c1nnnn1C1CCCC1)N(Cc1cccs1)Cc1cc2ccc(C)c(C)c2[nH]c1=O (configuration not stated) | 49% (inactive) |
| COC(=O)Cn1cnc2sc(C(=O)OC)c(C)c2c1=O | -5.66% (inactive) |
| CC(C)N(C(=O)CSc1nc(COc2ccccc2)nc2ccccc12)C(C)C | 60.5% (active) and 78.3% (active) |
| COC(=O)c1c(NC(=O)C(C)C)sc(C(=O)Nc2cc(C)ccc2C)c1C | 62% (active) |
| COC(=O)[C@H]1CCc2ccccc2N1C(=O)c1ccccc1F | 8.05% (inactive) |
| Cc1nc(N)[nH]c(=O)c1Oc1cccc(C(F)(F)F)c1 | 22.3% (inactive) |
| Cc1ccc2cc(C#N)c(SCC(=O)Nc3cccc(C)c3C)nc2c1 | -15.3% (inactive) |
| CC1CCN(c2nc3c(c(=O)[nH]c(=O)n3C)n2CCCc2ccccc2)CC1 | 57.4% (inactive) and 67% (active) |
| COC(=O)c1sccc1NC(=O)CCC1CCCC1 | 11.9% (inactive) |
